Each structure is given as a SMILES string. The source made the active and inactive calls. The calls were made as follows: active = hit-call score of the fitted dose curve at least 0.9, where 1 is the maximum; inactive = score below 0.9.

The nature of experiment [1]: BSK_CASM3C_SRB: Viability Assessment in the BioMAP Diversity Plus: CASM3C Assay (AID 2283050).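 Also: cells exposed to compound for 24 h.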 The settings on record: primary human coronary artery smooth muscle cells.
Read-out in experiment [2]: Thrombomodulin, THBD (gene 7056)
Nature of the experiment: BSK_CASM3C_Thrombomodulin: BioMAP Diversity Plus: CASM3C Assay for Thrombomodulin Biomarker Activity (AID 2283051).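 Also: thrombomodulin protein level measured by ELISA 24 h after dosing.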 The conditions noted are these: primary human coronary artery smooth muscle cells; actives raise or lower the signal.

Read-out in experiment [3]: Tissue Factor, F3 (gene 2152)
In words: BSK_CASM3C_TissueFactor: BioMAP Diversity Plus: CASM3C Assay for Tissue Factor Biomarker Activity (AID 2283052).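 Also: cell surface tissue factor protein level read by ELISA.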 The conditions noted are these: primary human coronary artery smooth muscle cells; actives raise or lower the signal.

Read-out in experiment [4]: Interferon-gamma inducible Protein 10 (IP10), CXCL10 (gene 3627)
In words: BSK_hDFCGF_IP10: BioMAP Diversity Plus: hDFCGF Assay for Interferon-gamma inducible Protein 10 (IP10) Biomarker Activity (AID 2283053). The conditions noted are these: primary human foreskin fibroblasts; actives raise or lower the signal. The method, boiled down:
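ELISA quantification of IP-10 after a 24 h chemical exposure of human dermal foreskin fibroblast primary cultures. Both increases and decreases versus DMSO fitted.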

Read-out in experiment [5]: Urokinase-type plasminogen activator receptor (uPAR), PLAUR (gene 5329)
Nature of the experiment: BSK_CASM3C_uPAR: BioMAP Diversity Plus: CASM3C Assay for Urokinase-type plasminogen activator receptor (uPAR) Biomarker Activity (AID 2283054).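 Also: cell-surface uPAR protein level quantified by ELISA.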 The settings on record: primary human coronary artery smooth muscle cells; actives raise or lower the signal.

Read-out in experiment [6]: Vascular cell adhesion molecule 1 (VCAM1), VCAM1 (gene 7412)
Nature of the experiment: BSK_CASM3C_VCAM1: BioMAP Diversity Plus: CASM3C Assay for Vascular cell adhesion molecule 1 (VCAM1) Biomarker Activity (AID 2283055).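 Also: VCAM-1 protein level quantified by ELISA on the cells.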 The conditions noted are these: primary human coronary artery smooth muscle cells; actives raise or lower the signal.

Read-out in experiment [7]: Epidermal growth factor receptor (EGFR), EGFR (gene 1956)
Nature of the experiment: BSK_hDFCGF_EGFR: BioMAP Diversity Plus: hDFCGF Assay for Epidermal growth factor receptor (EGFR) Biomarker Activity (AID 2283057). The settings on record: primary human foreskin fibroblasts; actives raise or lower the signal. The method, boiled down: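 EGFR levels by ELISA in human dermal fibroblast cultures, 24 h post-treatment, fitted bidirectionally versus DMSO. Parallel wells stained with sulforhodamine B to detect overt cytotoxicity.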

Read-out in experiment [8]: Interleukin-8 (IL8), CXCL8 (gene 3576)
In words: BSK_hDFCGF_IL8: BioMAP Diversity Plus: hDFCGF Assay for Interleukin-8 (IL8) Biomarker Activity (AID 2283058). The settings on record: primary human foreskin fibroblasts; actives raise or lower the signal. The method, boiled down: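 Cells used are human skin primary fibroblasts. Chemical is added, cultures run 24 h, then IL-8 is quantified by ELISA, and gain or loss versus DMSO control is fitted in both directions.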

Experiment [9] can be described thus: BSK_hDFCGF_Proliferation: Cell Proliferation Assessment in the BioMAP Diversity Plus: hDFCGF Assay (AID 2283059).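 Also: curves fitted for both rise and fall of signal versus DMSO baseline.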 The settings on record: primary human foreskin fibroblasts. An outline of the steps: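 This proliferation readout used SRB total-protein staining of human foreskin fibroblasts […], normalized to DMSO with bidirectional curve fitting.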

Read-out in experiment [10]: Macrophage colony-stimulating factor (MCSF), CSF1 (gene 1435)
In words: BSK_hDFCGF_MCSF: BioMAP Diversity Plus: hDFCGF Assay for Macrophage colony-stimulating factor (MCSF) Biomarker Activity (AID 2283060). The conditions noted are these: primary human foreskin fibroblasts; actives raise or lower the signal. An outline of the steps:
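Primary human foreskin fibroblasts dosed with chemical; 24 h later, M-CSF quantified by ELISA; curves fitted in both directions vs DMSO negative control.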

Experiment [11] in a line: BSK_hDFCGF_SRB: Viability Assessment in the BioMAP Diversity Plus: hDFCGF Assay (AID 2283061).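 Also: cells exposed to compound for 24 h before the read.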 The settings on record: primary human foreskin fibroblasts. The method, boiled down:
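Readout is SRB absorbance at 560 nm, reflecting total protein in parallel cultures of human foreskin fibroblasts harvested 24 h after chemical dosing. Activity was fitted bidirectionally relative to DMSO.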

Read-out in experiment [12]: TIMP metallopeptidase inhibitor 1 (TIMP1), TIMP1 (gene 7076)
Nature of the experiment: BSK_hDFCGF_TIMP1: BioMAP Diversity Plus: hDFCGF Assay for TIMP metallopeptidase inhibitor 1 (TIMP1) Biomarker Activity (AID 2283062). The settings on record: primary human foreskin fibroblasts; actives raise or lower the signal. An outline of the steps:
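Human skin fibroblasts (primary), hDFCGF system; compound exposure 24 h; TIMP-1 by ELISA; bidirectional fit vs DMSO negative control; overt cytotoxicity by SRB in parallel wells.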

Read-out in experiment [13]: Monokine induced gamma interferon (MIG), CXCL9 (gene 4283)
Nature of the experiment: BSK_hDFCGF_MIG: BioMAP Diversity Plus: hDFCGF Assay for Monokine induced gamma interferon (MIG) Biomarker Activity (AID 2283063). The conditions noted are these: primary human foreskin fibroblasts; actives raise or lower the signal. An outline of the steps:
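Chemicals were added to primary human foreskin fibroblast cultures, which were sampled 24 h later. MIG levels were then quantified by ELISA and responses fitted in both directions relative to DMSO.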

Read-out in experiment [14]: Matrix Metallopeptidase 1 (MMP1), MMP1 (gene 4312)
Nature of the experiment: BSK_hDFCGF_MMP1: BioMAP Diversity Plus: hDFCGF Assay for Matrix Metallopeptidase 1 (MMP1) Biomarker Activity (AID 2283064). The settings on record: primary human foreskin fibroblasts; actives raise or lower the signal. An outline of the steps: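 Human foreskin fibroblasts exposed to chemical for 24 h; MMP1 detected by ELISA, with DMSO as baseline for bidirectional fitting.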

Read-out in experiment [15]: Vascular cell adhesion molecule 1 (VCAM1), VCAM1 (gene 7412)
Nature of the experiment: BSK_hDFCGF_VCAM1: BioMAP Diversity Plus: hDFCGF Assay for Vascular cell adhesion molecule 1 (VCAM1) Biomarker Activity (AID 2283065).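 As to AC50: VCAM-1 protein level quantified by ELISA after 24 h chemical exposure.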 The settings on record: primary human foreskin fibroblasts; actives raise or lower the signal. The method, boiled down: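 Human foreskin fibroblast primary cells, chemical exposure 24 h; VCAM-1 by ELISA; bidirectional fit, DMSO = negative control/baseline.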

Read-out in experiment [16]: Plasminogen activator inhibitor-1 (PAI1), SERPINE1 (gene 5054)
Nature of the experiment: BSK_hDFCGF_PAI1: BioMAP Diversity Plus: hDFCGF Assay for Plasminogen activator inhibitor-1 (PAI1) Biomarker Activity (AID 2283066). The conditions noted are these: primary human foreskin fibroblasts; actives raise or lower the signal. The method, boiled down: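 PAI-1 levels in human dermal foreskin fibroblasts were quantified by ELISA 24 h after dosing, with gain or loss analysed against DMSO. Overt cytotoxicity was checked by sulforhodamine B total-protein staining in parallel cultures.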

Read-out in experiment [17]: Intercellular Adhesion Molecule 1 (ICAM1), ICAM1 (gene 3383)
In words: BSK_KF3CT_ICAM1: BioMAP Diversity Plus: KF3CT Assay for Intercellular Adhesion Molecule 1 (ICAM1) Biomarker Activity (AID 2283067). The conditions noted are these: primary human keratinocytes with fibroblasts; actives raise or lower the signal. An outline of the steps:
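ICAM-1 levels are measured by ELISA 24 h after dosing a primary human co-culture of keratinocytes and foreskin fibroblasts. Activity in either direction is fitted relative to DMSO vehicle.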

Read-out in experiment [18]: Interferon-gamma inducible Protein 10 (IP10), CXCL10 (gene 3627)
In words: BSK_KF3CT_IP10: BioMAP Diversity Plus: KF3CT Assay for Interferon-gamma inducible Protein 10 (IP10) Biomarker Activity (AID 2283068). The settings on record: primary human keratinocytes with fibroblasts; actives raise or lower the signal. An outline of the steps:
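Signal is secreted/surface IP-10 by ELISA in a human primary skin co-culture of keratinocytes and foreskin fibroblasts, taken 24 h post-dosing; DMSO served as negative control.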

Experiment [19] can be described thus: BSK_KF3CT_SRB: Viability Assessment in the BioMAP Diversity Plus: KF3CT Assay (AID 2283069).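 Also: read 24 h after compound addition; fitted for both signal gain and loss against DMSO baseline.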 The settings on record: primary human keratinocytes with fibroblasts. The method, boiled down: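 Overt cytotoxicity is assessed as total protein by sulforhodamine B staining in parallel human skin co-cultures at 24 h after dosing. DMSO serves as negative control and baseline.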

Take `CCCSP(=O)(OCC)SCCC`: the outcome in [1], in experiment [2], in experiment [3], in experiment [4], in experiment [5] and in experiment [6] was inactive. Besides, the result in [7], in experiment [8], in [9], in experiment [10], in experiment [11] and in experiment [12] was inactive. Besides, the result in [13], in [14], in experiment [15], in experiment [16], in experiment [17] and in experiment [18] was inactive. The result in experiment [19] was inactive.
Regarding `CNC(=O)ON=C(C)SC`, the outcome in [1], in experiment [2], in experiment [3], in experiment [4], in experiment [5] and in experiment [6] was inactive. The outcome in experiment [7], in experiment [8], in [9], in experiment [10], in [11] and in [12] was inactive. The outcome in experiment [13], in experiment [14], in [15], in experiment [16], in experiment [17] and in experiment [18] was inactive. In addition, the outcome in experiment [19] was inactive.
As for `COc1cccc(C(=O)NN(C(=O)c2cc(C)cc(C)c2)C(C)(C)C)c1C`, the result in experiment [1], in experiment [2], in experiment [3], in experiment [4], in [5] and in experiment [6] was inactive. For the same compound, the result in [7], in experiment [8], in experiment [9], in experiment [10], in experiment [11] and in experiment [12] was inactive. Further, the outcome in experiment [13], in experiment [14], in [15], in experiment [16], in [17] and in experiment [18] was inactive. Moreover, the result in experiment [19] was inactive.
With `COP(=O)(NC(C)=O)SC` (configuration not stated), the outcome in [1], in experiment [2], in experiment [3], in experiment [4], in experiment [5] and in experiment [6] was inactive. Besides, the outcome in [7], in experiment [9], in experiment [10], in experiment [11], in experiment [12] and in experiment [13] was inactive. Further, the outcome in experiment [14], in [15], in experiment [16], in [17], in [18] and in [19] was inactive.
`CCOP(=S)(OCC)Oc1ccc([N+](=O)[O-])cc1`: the result in experiment [1], in experiment [3], in [5], in [6], in [7] and in [11] was inactive. Moreover, the result in [12], in experiment [13], in experiment [14], in experiment [17] and in experiment [19] was inactive. For the same compound, the concentration at half-maximal activity (AC50) in experiment [2] was 15.4 µM (active); in experiment [4], 20 µM (active); in experiment [9], 14.2 µM (active); in experiment [10] it was 9.79 µM (active); in experiment [15] it was 20 µM (active); in experiment [16] it was 20 µM (active). Moreover, the AC50 in experiment [18] was 32.7 µM (active).
As to `CSc1nnc(C(C)(C)C)c(=O)n1N`, the outcome in [1], in experiment [2], in [3], in experiment [6], in experiment [7] and in [8] was inactive. The result in [9], in experiment [10], in experiment [11], in [13], in experiment [14] and in experiment [15] was inactive. Besides, the result in [16], in [17], in experiment [18] and in experiment [19] was inactive. In addition, the figures for the AC50 in experiment [4], in experiment [5] and in experiment [12] were 12.7 µM (active), 1.32 µM (active) and 30.4 µM (active), respectively.

These data come from PubChem BioAssay (EPA / NIEHS).
